# Screening results from PubChem BioAssay.
# Rows were chosen to be rich in hits. Some 3.5% of all compounds tested hit in one or more screens of this group.
# FBW7 activator: FBW7 E3 ligase activators, primary screen, biochemical, AlphaScreen, human; AlphaScreen FBW7–phospho-cyclin E peptide binding, activator screen; normalized activity (activation), % at 26.1 µM; hit rate 0.13% among 650,000; AID 1259310, 2017; in the data active = normalized activity above about 1.9%;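 note: purified mutant Fbw7 with reduced substrate affinity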
# Target sequence (Q969H0 whole entry, looked up): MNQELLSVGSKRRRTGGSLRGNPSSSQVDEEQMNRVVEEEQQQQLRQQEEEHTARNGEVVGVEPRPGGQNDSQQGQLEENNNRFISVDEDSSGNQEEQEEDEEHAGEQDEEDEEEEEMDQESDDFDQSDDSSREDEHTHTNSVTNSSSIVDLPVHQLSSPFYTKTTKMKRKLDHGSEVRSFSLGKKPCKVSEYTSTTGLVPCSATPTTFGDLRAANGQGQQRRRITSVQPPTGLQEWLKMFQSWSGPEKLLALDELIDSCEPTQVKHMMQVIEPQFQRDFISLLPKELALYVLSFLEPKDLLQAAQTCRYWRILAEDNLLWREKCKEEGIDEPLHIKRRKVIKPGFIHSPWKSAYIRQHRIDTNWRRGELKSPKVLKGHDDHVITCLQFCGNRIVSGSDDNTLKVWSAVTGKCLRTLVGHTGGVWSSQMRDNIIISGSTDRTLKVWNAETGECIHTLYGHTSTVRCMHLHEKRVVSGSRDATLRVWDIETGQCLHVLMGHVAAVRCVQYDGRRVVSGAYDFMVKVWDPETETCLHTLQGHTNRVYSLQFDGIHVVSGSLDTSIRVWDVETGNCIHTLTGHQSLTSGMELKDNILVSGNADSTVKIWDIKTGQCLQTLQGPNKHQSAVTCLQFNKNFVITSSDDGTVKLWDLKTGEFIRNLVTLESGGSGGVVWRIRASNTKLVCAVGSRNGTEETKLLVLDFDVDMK
# MITF inh: MITF inhibitors, primary screen, biochemical, AlphaScreen, human. AlphaScreen MITF homodimerization, bead proximity signal. hit rate 0.91% among 650,000. Microphthalmia-associated transcription factor (Homo sapiens), O75030. inhibition, % at 2.6 µM; in the data active = inhibition above about 50%
# GPR151 activ: activators of human GPR151, primary screen, cell-based, PathHunter beta-arrestin, luminescence | G-protein coupled receptor 151 (Homo sapiens), Q8TDV0 | PathHunter beta-arrestin GPR151 cells | activation, % at 11.2 µM | hit rate 1% among 650,000; in the data active = activation above about 4.9%
# TEAD-YAP inh: TEAD-YAP interaction inhibition, primary screen, TEAD-YAP interaction inhibitor project, luminescence, HEK-TIYL cells | TEAD-Gal4/YAP UAS-luciferase luminescence | inhibition, % at 9.12 µM | hit rate 1.4% among 640,000 | AID 1259422, 2018; in the data active = inhibition above about 32%
# GPR151 conf act: GPR151 activators, triplicate retest, confirmation, cell-based, PathHunter beta-arrestin, luminescence | activation, % at 11.2 µM | 6,700 tested, under 10 active | shares compounds with GPR151 activ | GPR151 PathHunter beta-arrestin cells, 90 min; % of EA-reagent control over plate median | AID 1508609, 2020;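 active = mean percent activation across replicates above the confirmation screen cutoff of 4.91%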
# GPR119 ag: GPR119 activators in beta-arrestin cells, counter-screen for GPR151 activator project, cell-based, PathHunter beta-arrestin, luminescence, triplicate; shares compounds with GPR151 activ; 90 min; 0 = compound-well median, 100 = enzyme-acceptor control; activation, % at 11.2 µM; hit rate 0.3% among 6,700; AID 1508611, 2020;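 active = mean percent activation in the counterscreen above 29.09%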;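 note: counterscreen on off-target GPR119 to flag nonselective hits from the GPR151 activator screen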
# Hits are given with their value; . = inactive; / = not tested or not shown; ! = not confirmed by another sample.
SMILES,FBW7 activator,MITF inh,GPR151 activ,TEAD-YAP inh,GPR151 conf act,GPR119 ag
COc1ccc(C(=O)N(CCCO)C(C)C(=O)NC2CCCCC2)cc1OC (stereo not drawn),.,.,5.1,.,.,.
CCOc1ccc(NC(=O)C2CC(=O)N(CC)C(=Nc3ccc(OC)cc3)S2)cc1 (stereo not drawn),.,.,.,.,/,/
Cc1cc(=O)oc2cc(OC(C)C(=O)Nc3ccccc3)ccc12 (stereo not drawn),.,.,5.3,.,.,.
CCOc1ccccc1CNCCNC(=O)c1nonc1N,.,.,6.3,.,.,.
COc1ccc(-n2nc(C(=O)NCC(=O)NCCc3ccc(OC)c(OC)c3)c3ccccc3c2=O)cc1,.,.,.,.,/,/
COc1cc(CN2CCCCCC2)cc(OC)c1,.,.,.,.,/,/
Cc1cccc(C(=O)NCCc2ccccc2)c1[N+](=O)[O-],.,.,.,.,/,/
COc1ccc2nc(NC(=O)c3cc(Br)ccc3Cl)sc2c1,.,.,.,.,/,/
O=C(CCn1c(=O)oc2ccccc21)N1CCc2c(nc(N3CCCC3)[nH]c2=O)C1,.,.,5.1,.,.,.
Nc1nc(-c2ccc(C(=O)NC3CC3)cc2)nc2c1ncn2C1CCCCC1,.,.,6.2,.,.,.
O=C(CC1Sc2ccccc2NC1=O)NCc1ccc2c(c1)OCO2 (stereo not drawn),.,.,7.3,.,.,.
Cc1cccc(C(=O)NNC(=O)C2CCCO2)c1 (stereo not drawn),.,.,7.3,.,.,.
Cc1ccc(C(=O)Nc2nnc(S(=O)(=O)N3c4ccccc4CC3C)s2)cc1 (stereo not drawn),.,.,5.6,.,.,.
COc1ccc(C(=O)Cn2c(N(C)C)nc3c2c(=O)n(C)c(=O)n3C)cc1,.,.,5.4,.,.,.
COc1ccc(/C=C2\C(=O)Nc3ccc(Br)cc32)cc1,.,.,.,.,/,/
Cc1cc(=O)n2c3ccccc3n(CC(O)CNc3ccccc3)c2c1C#N (stereo not drawn),.,.,.,.,/,/
O=C(O)CCCN(Cc1ccc(Cl)cc1)S(=O)(=O)c1ccc(Br)cc1,.,.,.,.,/,/
O=C(/C=C/c1ccc(Cl)cc1)Nc1nnc(C(F)(F)F)s1,.,.,.,.,/,/
O=C(N/N=C/c1ccccc1[N+](=O)[O-])c1cccc2ccccc12,.,.,7.4,.,.,.
Cc1ccc2c(CN3C(=O)NC(C)(c4ccc(Cl)cc4)C3=O)cc(=O)oc2c1 (stereo not drawn),.,.,.,.,/,/
Cc1ccc2c(c1)CN(CCNC(=O)CCc1ccc(=O)[nH]n1)CC(C)O2 (stereo not drawn),.,.,5.3,.,.,.
O=C(Cc1ccc(N2CCC(NC3CCCc4ccccc43)CC2)cc1)N1CCC(O)CC1 (stereo not drawn),.,.,.,.,/,/
O=C(NC1CCCC1)c1ccc2nc(-c3ccccc3)c(-c3ccccc3)nc2c1,.,.,.,.,/,/
O=C(COC(=O)c1ccncc1)c1ccc(OC(=O)c2ccccc2)cc1,.,.,.,.,/,/
CN(CCc1ccccn1)C(=O)c1ccc(N2CC3CC(C2)c2cccc(=O)n2C3)c(NC(=O)c2cccs2)c1 (stereo not drawn),.,.,7.4,.,.,.
SMILES,FBW7 activator,MITF inh,GPR151 activ,TEAD-YAP inh,GPR151 conf act,GPR119 ag
C[C@@H](NCCc1ccc(O)cc1)[C@@H](O)c1ccc(O)cc1,.,.,6.4!,.,.,.
O=C(Nc1cccc2ccccc12)C1CC(=O)N(c2cccc(Cl)c2)C1 (stereo not drawn),.,.,6.9,.,.,.
O=C(NNC1CC(=O)N(c2cccc(C(F)(F)F)c2)C1=O)c1cccnc1 (stereo not drawn),.,.,.,.,/,/
O=C(CCc1ccccc1)N1CCc2c(nc(N3CCCC3)[nH]c2=O)C1,.,.,.,.,/,/
COCCNc1nc(-c2ccc(OC)c(OC)c2)no1,.,.,8.4,.,.,.
Fc1ccc(-c2cc(N3CCC4(CC3)OCCO4)nc(-c3ccccn3)n2)cc1,.,.,.,.,/,/
CCCCCc1ccc(-c2nc(C3CCC(CCCC)CC3)no2)cc1 (stereo not drawn),.,.,.,.,/,/
CC(=O)c1c(C)[nH]c(C(=O)Nc2nc3c(C)cc(C)cc3s2)c1C,.,.,5.9,.,.,.
O=C1CCCCc2sccc2N1,.,.,6.4,.,.,.
